Bioassay records as filed in PubChem.
Shown are actives, neighbours in structure and some others; about 3% of the full set was active somewhere.
EBV LMP1 NFkB – EBV LMP1-driven NF-kappaB luciferase reporter inhibitors, primary screen, cell-based, luminescence, single point. LMP1-induced NF-kappaB luciferase reporter cells. inhibition, % at 12.5 µM. 0.69% of 350,000 active. AID 504558, 2011; in the data active means inhibition above about 41%; inconclusive means no clear call, values can overlap the other calls;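 further: 0% = neutral control wells and 100% = reference inhibitor control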
TRPM1 prom inh – inhibitors of MITF-dependent TRPM1 promoter reporter, primary screen, cell-based, SK-MEL-5, single point, luciferase | SK-MEL-5 TRPM1 promoter luciferase, 24 h | AID 488899, 2010 | 0.83% of 330,000 active | inhibition, % at 12.5 µM;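 active means mean inhibition across replicates of 60% or more, whatever share of single replicates reaches that level; inconclusive means some that reach 60%, reason not given; inactive means mean inhibition across replicates below 60%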
TWEAK-Fn14 inh – inhibitors of TWEAK-Fn14 signaling, primary screen, luciferase reporter cells, uHTS | TWEAK-stimulated Fn14 reporter cells, luciferase luminescence, 8 h | inhibition, % at 10 µM | 2% of 360,000 active | AID 1159606, 2016; in the data active means inhibition above about 50%
MITF TRPM1 HTS – activators of MITF-driven TRPM1 promoter reporter, primary screen, cell-based, SK-MEL-5, luciferase, single point. SK-MEL-5 TRPM1-promoter luciferase, 24 h; % of positive control, neutral wells = 0. activation, % at 12.5 µM. 0.75% of 300,000 active;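 active means mean activation of at least 80% with every replicate also reaching 80%; inconclusive means mean reaches 80% but some replicate falls short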;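 further: 0% = neutral control wells and 100% = parthenolide positive control wells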
TROY NFkB inh – inhibitors of TROY-driven NF-kB signaling, primary screen, Q293 LMP1-TROYcd cells, NF-kB luciferase, uHTS; AID 1347056, 2019; Q293 LMP1-TROYcd NF-kB luciferase reporter, 4 h; inhibition, % at 10 µM; 0.98% of 360,000 active;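 active means compounds whose plate-normalised and pattern-corrected inhibition of the luciferase reporter signal at the single screening dose is 50% or more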
LGR2 antag – inhibitors of bursicon-induced LGR2 CRE-luciferase signal, primary screen, cell-based, HEK293, CRE-luciferase reporter, bursicon stimulation. Drosophila bursicon receptor LGR2 (rickets). bursicon-stimulated, 4 h. inhibition, % at 9.99 µM. 0.35% of 380,000 active;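 active means drop in luminescence signal, shown as inhibition above about 50% in the replicate tests, limit read from the data, passing the limit was not always enough; inconclusive means probably only some replicates passing the limit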;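 further: agonist challenge used bursicon conditioned medium at about half maximal strength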
The depositor's hits bear a star; ? = inconclusive; . = no result given.

SMILES	EBV LMP1 NFkB	TRPM1 prom inh	TWEAK-Fn14 inh	MITF TRPM1 HTS	TROY NFkB inh	LGR2 antag
Cc1ccc(-c2csc(N3CCN(CCCn4c(C(F)(F)F)nc5ccccc54)CC3)n2)cc1	-6	23	10	-18	-3	-4
Cc1cc(=O)oc2cc(NC(=O)c3ccccc3C(=O)O)ccc12	7	2	14	2	-6	-16
CCCC(=O)N1CCN(c2ccc(NC(=O)c3cc4ccccc4o3)cc2Cl)CC1	24	?	95*	-61	81*	.
O=S(=O)(NC(=S)c1ccccc1)c1ccccc1	-10	3	-20	1	1	.
Cc1ccccc1C(=O)N1CCN(c2ccc(NC(=O)c3ccc4c(c3)OCCO4)cc2)CC1	43*	70*	73*	-68	46	?
Cc1cccc(NC(=O)c2cnc3ccccn3c2=O)c1	51*	14	80*	-14	-18	.
CCc1ccc(S(=O)(=O)/N=C2\C=C(Nc3ccc(C(=O)O)cc3)C(=O)c3ccccc32)cc1	0	16	96*	-15	48	103*
O=C(/C=C\c1ccccc1)NCC(=O)N/N=C/c1ccc(O)cc1O	-5	67*	-29	-66	-3	.
O=C(Nc1ccc2c(c1)OCO2)N[C@@H]1CC[C@@H](CCNC(=O)C2CCCC2)O[C@H]1CO	.	.	.	.	.	14
Cc1ccc(OCC(=O)N/N=C/c2ccc([N+](=O)[O-])o2)cc1	-7	64*	0	-61	8	.
O=C1c2cccc(NCCCNCCO)c2C(=O)c2cccc(NCCCNCCO)c21	25	86*	-8	-86	-5	12*
C[C@@H]1CN([C@@H](C)CO)C(=O)c2cc(C#CC(C)(C)O)cnc2O[C@@H]1CN(C)C(=O)C1CCCCC1	.	.	.	.	.	-2
C[C@H](CO)N1C[C@H](C)[C@H](CN(C)C(=O)Nc2ccccc2)Oc2ccc(NC(=O)Nc3cccc4ccccc34)cc2CC1=O	.	.	.	.	.	-3
CCCSc1nc(C)c(-c2csc(C(C#N)=C3CCCC3)n2)cc1C#N	5	31	64*	-30	-10	1
COC(=O)c1ccccc1NC(=O)Nc1cc(C)ccn1	10	-7	-8	9	8	-13
CC(c1ccccc1)N1C(=O)c2ccc(C(=O)Nc3ccccc3C(=O)O)cc2C1=O (stereo not given)	1	26	45	-23	28	27
CCOC(=O)c1ccc(NC(=O)c2c(NC(=O)CCC(=O)O)sc3c2CCCCC3)cc1	-4	-6	74*	3	33	-23
Cc1ccc(NC(=O)Cc2cccs2)cc1Cl	-15	-59	-35	59	-52	-16
CCOC(=O)c1cnc(-n2nc(C)cc2C)nc1NNc1nc(-c2ccccc2)cc(-c2ccccc2)n1	75*	62*	-2	-62	14	.
CCN1/C(=C/c2ccc3cc(C)ccc3[n+]2CC)Sc2ccc3sccc3c21	21	100*	32	-100	29	.
CCOc1ccc(NC(=O)c2ccc3nccnc3c2)cc1	-16	-84	-10	89*	-54	.
COc1ccc2c3c([nH]c2c1)[C@H](CO)N(Cc1nccs1)CC31CN(Cc2nccs2)C1	.	.	.	.	.	2
c1ccc(-c2noc(-c3ccno3)n2)nc1	4	-12	0	10	-36	-15
Cc1cc([N+](=O)[O-])ccc1NC(=O)CSc1nnc(C)n1C	-6	-12	58*	.	-22	3
CSc1ccc(/C=N/NC(=O)c2ccc(-n3cnnn3)cc2)cc1	14	-18	55*	18	35	-5
COc1ccc(CCNC(=O)CCN2C(=O)c3cccc4cccc(c34)C2=O)cc1OC	1	-5	-10	5	19	5
CCCC[C@@H](CNC)NC[C@H](NCCCCC1CCCCC1)C(C)C	-7	78*	-25	-77	-5	-16
Nc1ccc(Oc2cc(N)cc(Oc3ccccc3)c2)cc1	-37	-81	13	87*	-25	-119
COc1ccc2c3c([nH]c2c1)[C@@H](CO)N(C)CC31CN(S(=O)(=O)c2ccc(C)cc2)C1	.	.	.	.	.	21
COC(=O)Cc1ccc(NC(=S)N2CCN(c3ccccn3)CC2)cc1	2	5	-8	1	18	6
